# Where “and” joins values, the source holds several entries; their conditions need not be identical. Equal entries are not always repeated. The whole screen tested about 5,500 compounds, of which about 2,000 (36%) were called active. Another 18% or so got no clear call; they are omitted. The list shows a part of the results. Unmarked numbers belong to inactive results. No stated cut-off is given here; in the data, active means normalized growth mostly below about 0.91 (no sharp cut-off); inconclusive means no clear call, values can overlap the other calls; inactive means mostly above about 0.92.
# Assay: chemical genetic growth profiling, strain panel (AID 1159580);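 further: tested at 20 µM; growth read once vehicle control cultures reached saturation at 30 °C; 1 = growth at the plate median or of vehicle wells; lower values mean less growth of the strain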
# Conditions: growth OD
# [1] = S. cerevisiae deletion strains, locus YDL101C, strain DUN1, active compounds read low
# [2] = S. cerevisiae deletion strains, locus YGR052W, strain FMP48, active compounds read low
# [3] = S. cerevisiae deletion strains, locus YHR030C, strain SLT2, active compounds read low
# [4] = S. cerevisiae deletion strains, locus YHR079C, strain IRE1, active compounds read low
# [5] = S. cerevisiae deletion strains, locus YHR082C, strain KSP1, active compounds read low
# [6] = S. cerevisiae deletion strains, locus YJL095W, strain BCK1, active compounds read low
# [7] = S. cerevisiae deletion strains, locus YJR066W, strain TOR1, active compounds read low
# [8] = S. cerevisiae deletion strains, locus YKL203C, strain TOR2, active compounds read low
# [9] = S. cerevisiae deletion strains, locus YLR113W, strain HOG1, active compounds read low
# [10] = S. cerevisiae deletion strains, locus YNL183C, strain NPR1, active compounds read low
# [11] = S. cerevisiae deletion strains, locus YNL207W, strain RIO2, active compounds read low
# [12] = S. cerevisiae deletion strains, locus YOR119C, strain RIO1, active compounds read low
# [13] = S. cerevisiae deletion strains, locus YOR231W, strain MKK1, active compounds read low
# [14] = S. cerevisiae deletion strains, locus YPL256C, strain CLN2, active compounds read low
smiles,measurement,setting,value
CCOC(=O)c1ccc(Oc2sccc2[N+](=O)[O-])cc1,normalized growth,"S. cerevisiae deletion strains, locus YAL013W, strain DEP1, active compounds read low",0.796 (active)
same,normalized growth,"S. cerevisiae deletion strains, locus YBR229C, strain ROT2, active compounds read low",0.817 (active)
same,normalized growth,[1],0.77 (active)
same,normalized growth,"S. cerevisiae deletion strains, locus YDR150W, strain NUM1, active compounds read low",0.866
same,normalized growth,"S. cerevisiae deletion strains, locus YEL061C, strain CIN8, active compounds read low",0.442 (active)
same,normalized growth,[2],0.872
same,normalized growth,"S. cerevisiae deletion strains, locus YGR078C, strain PAC10, active compounds read low",0.811 (active)
same,normalized growth,[3],0.167 (active) and 0.769 (active)
same,normalized growth,[4],0.852 (active)
same,normalized growth,[5],0.878
same,normalized growth,"S. cerevisiae deletion strains, locus YHR087W, strain rtc3, active compounds read low",0.848 (active)
same,normalized growth,[6],0.772
same,normalized growth,"S. cerevisiae deletion strains, locus YJL187C, strain SWE1, active compounds read low",1.02
same,normalized growth,"S. cerevisiae deletion strains, locus YJR043C, strain POL32, active compounds read low",0.81 (active)
same,normalized growth,[7],0.876
same,normalized growth,"S. cerevisiae deletion strains, locus YJR075W, strain HOC1, active compounds read low",0.719 (active)
same,normalized growth,"S. cerevisiae deletion strains, locus YKL171W, strain NNK1, active compounds read low",0.854
same,normalized growth,"S. cerevisiae deletion strains, locus YKL190W, strain CNB1, active compounds read low",0.0675 (active)
same,normalized growth,[8],0.849 (active)
same,normalized growth,"S. cerevisiae deletion strains, locus YLR039C, strain RIC1, active compounds read low",0.239 (active)
same,normalized growth,"S. cerevisiae deletion strains, locus YLR058C, strain SHM2 (second series), active compounds read low",0.928 (active)
same,normalized growth,"S. cerevisiae deletion strains, locus YLR085C, strain ARP6, active compounds read low",0.143 (active)
same,normalized growth,[9],0.735
same,normalized growth,"S. cerevisiae deletion strains, locus YLR262C, strain YPT6, active compounds read low",0.407 (active)
same,normalized growth,"S. cerevisiae deletion strains, locus YML094W, strain GIM5, active compounds read low",0.747 (active)
same,normalized growth,"S. cerevisiae deletion strains, locus YMR219W, strain ESC1, active compounds read low",0.848 (active)
same,normalized growth,"S. cerevisiae deletion strains, locus YMR263W, strain SAP30, active compounds read low",0.867 (active)
same,normalized growth,"S. cerevisiae deletion strains, locus YNL153C, strain GIM3, active compounds read low",0.849 (active)
same,normalized growth,[10],0.864
same,normalized growth,[11],0.862
same,normalized growth,"S. cerevisiae deletion strains, locus YNL298W, strain CLA4 (second series), active compounds read low",0.241 (active)
same,normalized growth,"S. cerevisiae deletion strains, locus YNL322C, strain KRE1, active compounds read low",0.931 (active)
same,normalized growth,"S. cerevisiae deletion strains, locus YNR030W, strain Alg12, active compounds read low",0.341 (active)
same,normalized growth,"S. cerevisiae deletion strains, locus YOL006C, strain TOP1, active compounds read low",0.102 (active)
same,normalized growth,[12],0.86
same,normalized growth,[13],0.869
same,normalized growth,"S. cerevisiae deletion strains, locus YPL055C, strain LGE1, active compounds read low",0.84
same,normalized growth,"S. cerevisiae deletion strains, locus YPL241C, strain CIN2, active compounds read low",0.446 (active)
same,normalized growth,[14],0.734 (active)
same,normalized growth,"S. cerevisiae deletion strains, locus YPR135W, strain CTF4, active compounds read low",0.211 (active)
same,normalized growth,"S. cerevisiae strains, strain wild type, active compounds read low",0.0898 (active)
O=[N+]([O-])c1ccsc1Oc1cccc(C(F)(F)F)c1,normalized growth,"S. cerevisiae deletion strains, locus YAR019C, strain CDC15, active compounds read low",0.945
same,normalized growth,"S. cerevisiae deletion strains, locus YBL105C, strain PKC1, active compounds read low",0.986
same,normalized growth,"S. cerevisiae deletion strains, locus YBR135W, strain CKS1, active compounds read low",0.95
same,normalized growth,"S. cerevisiae deletion strains, locus YBR136W, strain MEC1, active compounds read low",0.976
same,normalized growth,"S. cerevisiae deletion strains, locus YBR160W, strain CDC28, active compounds read low",1.01
same,normalized growth,"S. cerevisiae deletion strains, locus YDL017W, strain CDC7, active compounds read low",0.987
same,normalized growth,"S. cerevisiae deletion strains, locus YDL028C, strain MPS1, active compounds read low",0.989
same,normalized growth,[1],0.958
same,normalized growth,"S. cerevisiae deletion strains, locus YDL108W, strain KIN28, active compounds read low",0.979
same,normalized growth,"S. cerevisiae deletion strains, locus YDL132W, strain cdc53, active compounds read low",0.946
same,normalized growth,"S. cerevisiae deletion strains, locus YDL214C, strain PRR2, active compounds read low",0.909
same,normalized growth,"S. cerevisiae deletion strains, locus YDR052C, strain DBF4, active compounds read low",0.989
same,normalized growth,"S. cerevisiae deletion strains, locus YDR054C, strain cdc34, active compounds read low",0.929
same,normalized growth,"S. cerevisiae deletion strains, locus YDR226W, strain ADK1, active compounds read low",0.973
same,normalized growth,"S. cerevisiae deletion strains, locus YDR477W, strain SNF1, active compounds read low",0.876
same,normalized growth,"S. cerevisiae deletion strains, locus YER123W, strain YCK3, active compounds read low",0.814
same,normalized growth,"S. cerevisiae deletion strains, locus YER133W, strain GLC7, active compounds read low",0.831
same,normalized growth,"S. cerevisiae deletion strains, locus YFL009W, strain cdc4, active compounds read low",0.925
same,normalized growth,"S. cerevisiae deletion strains, locus YFL029C, strain CAK1, active compounds read low",0.94
same,normalized growth,"S. cerevisiae deletion strains, locus YFR003C, strain YPI1, active compounds read low",0.984
same,normalized growth,"S. cerevisiae deletion strains, locus YFR019W, strain FAB1, active compounds read low",0.927
same,normalized growth,"S. cerevisiae deletion strains, locus YFR028C, strain CDC14, active compounds read low",0.955
same,normalized growth,"S. cerevisiae deletion strains, locus YGR040W, strain KSS1, active compounds read low",0.857
same,normalized growth,[2],0.88
same,normalized growth,"S. cerevisiae deletion strains, locus YGR092W, strain DBF2, active compounds read low",0.769
same,normalized growth,[3],1.26 [resistant] (active)
same,normalized growth,[4],0.962
same,normalized growth,[5],0.907
same,normalized growth,"S. cerevisiae deletion strains, locus YHR205W, strain SCH9, active compounds read low",0.872
same,normalized growth,"S. cerevisiae deletion strains, locus YIL147C, strain SLN1, active compounds read low",0.979
same,normalized growth,[6],0.861
same,normalized growth,"S. cerevisiae deletion strains, locus YJL128C, strain PBS2, active compounds read low",0.939
same,normalized growth,"S. cerevisiae deletion strains, locus YJL157C, strain FAR1, active compounds read low",0.887
same,normalized growth,"S. cerevisiae deletion strains, locus YJR016C, strain ILV3, active compounds read low",0.952
same,normalized growth,"S. cerevisiae deletion strains, locus YJR066W, strain TOR1 (second series), active compounds read low",0.71
same,normalized growth,[7],0.926
same,normalized growth,"S. cerevisiae deletion strains, locus YKL048C, strain ELM1, active compounds read low",0.912
same,normalized growth,"S. cerevisiae deletion strains, locus YKL067W, strain YNK1, active compounds read low",0.905
same,normalized growth,"S. cerevisiae deletion strains, locus YKL101W, strain HSL1, active compounds read low",0.931
same,normalized growth,"S. cerevisiae deletion strains, locus YKL193C, strain SDS22, active compounds read low",0.944
same,normalized growth,[8],0.887
same,normalized growth,[9],0.821 (active)
same,normalized growth,"S. cerevisiae deletion strains, locus YLR133W, strain CKI1, active compounds read low",0.936
same,normalized growth,"S. cerevisiae deletion strains, locus YLR403W, strain SFP1, active compounds read low",0.852
same,normalized growth,"S. cerevisiae deletion strains, locus YML070W, strain DAK1, active compounds read low",0.895
same,normalized growth,"S. cerevisiae deletion strains, locus YMR001C, strain CDC5, active compounds read low",0.956
same,normalized growth,"S. cerevisiae deletion strains, locus YMR205C, strain PFK2 (second series), active compounds read low",0.911
same,normalized growth,"S. cerevisiae deletion strains, locus YMR277W, strain FCP1, active compounds read low",0.94
same,normalized growth,"S. cerevisiae deletion strains, locus YNL006W, strain LST8, active compounds read low",0.946
same,normalized growth,"S. cerevisiae deletion strains, locus YNL020C, strain ARK1, active compounds read low",0.925
same,normalized growth,"S. cerevisiae deletion strains, locus YNL161W, strain CBK1, active compounds read low",0.972
same,normalized growth,[10],0.869
same,normalized growth,[11],0.96
same,normalized growth,"S. cerevisiae deletion strains, locus YNL222W, strain SSU72, active compounds read low",0.972
same,normalized growth,"S. cerevisiae deletion strains, locus YNL307C, strain MCK1 (second series), active compounds read low",0.939
same,normalized growth,"S. cerevisiae deletion strains, locus YOL078W, strain AVO1, active compounds read low",0.93
same,normalized growth,"S. cerevisiae deletion strains, locus YOL136C, strain PFK27, active compounds read low",0.89
same,normalized growth,"S. cerevisiae deletion strains, locus YOR061W, strain CKA2, active compounds read low",0.88
same,normalized growth,[12],0.883
same,normalized growth,[13],0.849
same,normalized growth,"S. cerevisiae deletion strains, locus YOR329C, strain SCD5, active compounds read low",0.984
same,normalized growth,"S. cerevisiae deletion strains, locus YPL031C, strain PHO85, active compounds read low",0.842
same,normalized growth,"S. cerevisiae deletion strains, locus YPL153C, strain RAD53, active compounds read low",0.846
same,normalized growth,"S. cerevisiae deletion strains, locus YPL204W, strain HRR25, active compounds read low",0.845
same,normalized growth,"S. cerevisiae deletion strains, locus YPL209C, strain IPL1, active compounds read low",0.984
same,normalized growth,[14],0.991
same,normalized growth,"S. cerevisiae deletion strains, locus YPR025C, strain CCL1, active compounds read low",0.98
same,normalized growth,"S. cerevisiae deletion strains, locus YPR106W, strain ISR1, active compounds read low",0.966
same,normalized growth,"S. cerevisiae deletion strains, locus YPR111W, strain DBF20, active compounds read low",0.96
same,normalized growth,"S. cerevisiae deletion strains, strain NNK1, active compounds read low",0.976
same,normalized growth,"S. cerevisiae deletion strains, strain TSCII, active compounds read low",0.932

# From PubChem BioAssay AID1159580 (chemical genetic matrix, 2015)
